# Results from ChEMBL document CHEMBL3988442, “University of Dundee, Small-Polar-MMV Screening Library” (2021).
# For some of these results: Potency and affinity values are given separately.
# What was measured:
# Set-up in all cases: scale not given: direction of the effect not stated beside the values
# [1] = target: Protein translocase subunit SecA (Escherichia coli (strain K12)) (UniProt P10408); assay: Assay to Identify E. coli SecA ATPase Inhibitors; assay type: functional; conditions: 30 µM
# [2] = target: T1, Ubiquitin-activating enzyme e1, putative (Leishmania donovani (strain BPK282A1)) (UniProt E9BSI1); assay: Leishmania donovani Ubiquitin Activating Enzyme (LdE1); assay type: functional; conditions: 30 µM
# T1 sequence (whole entry): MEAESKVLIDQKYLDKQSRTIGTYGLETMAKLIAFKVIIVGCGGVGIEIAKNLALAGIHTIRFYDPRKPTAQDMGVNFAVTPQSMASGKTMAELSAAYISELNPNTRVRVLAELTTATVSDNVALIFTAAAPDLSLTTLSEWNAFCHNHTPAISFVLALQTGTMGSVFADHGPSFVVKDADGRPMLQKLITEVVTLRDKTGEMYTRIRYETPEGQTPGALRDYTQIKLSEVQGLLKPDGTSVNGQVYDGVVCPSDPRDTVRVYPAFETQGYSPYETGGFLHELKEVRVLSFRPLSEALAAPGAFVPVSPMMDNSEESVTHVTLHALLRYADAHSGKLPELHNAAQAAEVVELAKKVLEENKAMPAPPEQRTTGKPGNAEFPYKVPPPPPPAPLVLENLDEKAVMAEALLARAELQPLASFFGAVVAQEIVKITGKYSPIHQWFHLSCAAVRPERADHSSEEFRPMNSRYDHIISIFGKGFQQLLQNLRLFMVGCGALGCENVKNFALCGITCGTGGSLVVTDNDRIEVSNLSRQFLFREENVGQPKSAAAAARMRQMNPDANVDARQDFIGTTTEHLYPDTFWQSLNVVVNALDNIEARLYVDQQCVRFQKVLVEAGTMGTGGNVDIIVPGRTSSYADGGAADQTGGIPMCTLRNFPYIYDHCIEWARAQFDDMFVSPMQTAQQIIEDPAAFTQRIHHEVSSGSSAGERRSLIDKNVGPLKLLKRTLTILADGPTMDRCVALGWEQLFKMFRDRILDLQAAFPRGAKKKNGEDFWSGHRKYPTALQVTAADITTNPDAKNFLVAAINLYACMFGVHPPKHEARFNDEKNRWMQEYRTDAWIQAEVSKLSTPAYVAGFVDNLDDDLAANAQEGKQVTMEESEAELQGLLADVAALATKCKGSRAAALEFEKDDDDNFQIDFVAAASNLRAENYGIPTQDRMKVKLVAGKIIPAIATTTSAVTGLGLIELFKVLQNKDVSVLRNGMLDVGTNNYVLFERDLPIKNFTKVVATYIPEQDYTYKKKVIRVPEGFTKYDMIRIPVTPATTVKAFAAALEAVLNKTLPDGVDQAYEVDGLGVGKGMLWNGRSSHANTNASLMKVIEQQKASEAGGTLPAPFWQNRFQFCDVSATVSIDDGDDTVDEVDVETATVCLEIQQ
# [3] = target: Sialic acid-binding Ig-like lectin 9 (Homo sapiens) (UniProt Q9Y336); assay: Hs-Siglec9 ALPHAscreen SOP 20170721; conditions: 10 µM
# Trypanosoma cruzi = assay: Trypanosoma cruzi phosphomannomutase and mannose-1-phosphate guanylyltransferase assay; assay type: functional; conditions: 10 µM
# [4] = target: T2, Arginase-2, mitochondrial (Homo sapiens) (UniProt P78540); assay: in vitro enzyme assay to detect the production of urea directly proportional to the activity of Arginase II; assay type: functional; conditions: 33.3 µM; also: in the data most compounds retested in dose-response had high values
# T2 sequence (whole entry): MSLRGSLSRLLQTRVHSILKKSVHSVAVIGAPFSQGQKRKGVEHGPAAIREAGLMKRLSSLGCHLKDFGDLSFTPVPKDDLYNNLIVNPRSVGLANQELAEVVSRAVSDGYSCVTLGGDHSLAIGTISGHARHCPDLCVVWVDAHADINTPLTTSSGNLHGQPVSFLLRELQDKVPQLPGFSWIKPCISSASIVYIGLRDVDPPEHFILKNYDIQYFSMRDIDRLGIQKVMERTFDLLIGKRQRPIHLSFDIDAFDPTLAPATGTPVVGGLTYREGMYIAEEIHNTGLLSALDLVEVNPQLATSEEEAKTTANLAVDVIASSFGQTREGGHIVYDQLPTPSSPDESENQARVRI
# [5] = target: T3, Proteasome subunit beta (Trypanosoma cruzi) (UniProt O96673); assay: Trypanosoma cruzi proteasome chymotrypsin-like activity (TcProtChymo) assay.; also: in the data most compounds retested in dose-response had high values; assay type: functional; conditions: 9.37 µM
# T3 sequence (whole entry): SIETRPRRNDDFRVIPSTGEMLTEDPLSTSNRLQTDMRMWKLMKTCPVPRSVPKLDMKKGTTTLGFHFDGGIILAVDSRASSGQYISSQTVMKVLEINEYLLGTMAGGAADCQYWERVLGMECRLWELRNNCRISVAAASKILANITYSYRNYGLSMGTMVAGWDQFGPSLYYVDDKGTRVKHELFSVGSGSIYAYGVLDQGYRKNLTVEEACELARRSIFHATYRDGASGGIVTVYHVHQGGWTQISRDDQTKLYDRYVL
# Homo sapiens = species: Homo sapiens; assay: To identify inhibition of the IFN signalling (Jak-Stat) pathway via expression of an eGFP reporter gene under the control of an IFN-stimulated response element (ISRE) containing MxA promoter.; assay type: functional; conditions: 30 µM
# [6] = target: T4, Tyrosyl-tRNA synthetase, putative (Trypanosoma cruzi (strain CL Brener)) (UniProt Q4DSP6); assay: Trypanosoma cruzi tyrosyl tRNA synthetase (TcYRS) _High Tyrosine SOP; assay type: functional; conditions: 30 µM; also: in the data most compounds retested in dose-response had high values
# T4 sequence (whole entry): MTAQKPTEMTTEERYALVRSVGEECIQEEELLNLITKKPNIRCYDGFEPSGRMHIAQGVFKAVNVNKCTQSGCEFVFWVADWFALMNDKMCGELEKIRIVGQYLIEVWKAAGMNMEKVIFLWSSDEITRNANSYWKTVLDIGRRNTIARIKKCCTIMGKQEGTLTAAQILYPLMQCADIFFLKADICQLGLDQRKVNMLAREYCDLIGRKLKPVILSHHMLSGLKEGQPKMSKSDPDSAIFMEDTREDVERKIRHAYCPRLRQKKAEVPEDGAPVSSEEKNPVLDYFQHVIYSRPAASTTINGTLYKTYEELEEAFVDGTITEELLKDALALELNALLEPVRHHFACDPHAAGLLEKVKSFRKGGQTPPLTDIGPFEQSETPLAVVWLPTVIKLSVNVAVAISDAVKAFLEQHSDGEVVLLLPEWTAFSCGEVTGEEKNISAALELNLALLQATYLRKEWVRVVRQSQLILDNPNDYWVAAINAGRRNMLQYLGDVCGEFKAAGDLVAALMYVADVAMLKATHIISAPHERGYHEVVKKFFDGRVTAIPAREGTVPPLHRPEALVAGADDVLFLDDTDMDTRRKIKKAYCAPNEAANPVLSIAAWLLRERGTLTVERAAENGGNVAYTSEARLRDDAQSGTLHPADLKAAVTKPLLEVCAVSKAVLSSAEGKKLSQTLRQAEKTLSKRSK
# [7] = target: T4, Tyrosyl-tRNA synthetase, putative (Trypanosoma cruzi (strain CL Brener)); assay: Trypanosoma cruzi tyrosyl tRNA synthetase (TcYRS) SOP; assay type: functional; conditions: 30 µM
# [8] = target: Chromo domain-containing protein 1 (Saccharomyces cerevisiae (strain ATCC 204508 / S288c) (Baker's yeast)) (UniProt P32657); assay: ScCHD-1 Enzyme Inhibition Assay; assay type: functional; conditions: 30 µM; also: in the data most compounds retested in dose-response had high values
# Sequence of Chromo domain-containing protein 1 (Saccharomyces cerevisiae (strain ATCC 204508 / S288c) (Baker's yeast)) (P32657 whole entry, the tested form may be a part): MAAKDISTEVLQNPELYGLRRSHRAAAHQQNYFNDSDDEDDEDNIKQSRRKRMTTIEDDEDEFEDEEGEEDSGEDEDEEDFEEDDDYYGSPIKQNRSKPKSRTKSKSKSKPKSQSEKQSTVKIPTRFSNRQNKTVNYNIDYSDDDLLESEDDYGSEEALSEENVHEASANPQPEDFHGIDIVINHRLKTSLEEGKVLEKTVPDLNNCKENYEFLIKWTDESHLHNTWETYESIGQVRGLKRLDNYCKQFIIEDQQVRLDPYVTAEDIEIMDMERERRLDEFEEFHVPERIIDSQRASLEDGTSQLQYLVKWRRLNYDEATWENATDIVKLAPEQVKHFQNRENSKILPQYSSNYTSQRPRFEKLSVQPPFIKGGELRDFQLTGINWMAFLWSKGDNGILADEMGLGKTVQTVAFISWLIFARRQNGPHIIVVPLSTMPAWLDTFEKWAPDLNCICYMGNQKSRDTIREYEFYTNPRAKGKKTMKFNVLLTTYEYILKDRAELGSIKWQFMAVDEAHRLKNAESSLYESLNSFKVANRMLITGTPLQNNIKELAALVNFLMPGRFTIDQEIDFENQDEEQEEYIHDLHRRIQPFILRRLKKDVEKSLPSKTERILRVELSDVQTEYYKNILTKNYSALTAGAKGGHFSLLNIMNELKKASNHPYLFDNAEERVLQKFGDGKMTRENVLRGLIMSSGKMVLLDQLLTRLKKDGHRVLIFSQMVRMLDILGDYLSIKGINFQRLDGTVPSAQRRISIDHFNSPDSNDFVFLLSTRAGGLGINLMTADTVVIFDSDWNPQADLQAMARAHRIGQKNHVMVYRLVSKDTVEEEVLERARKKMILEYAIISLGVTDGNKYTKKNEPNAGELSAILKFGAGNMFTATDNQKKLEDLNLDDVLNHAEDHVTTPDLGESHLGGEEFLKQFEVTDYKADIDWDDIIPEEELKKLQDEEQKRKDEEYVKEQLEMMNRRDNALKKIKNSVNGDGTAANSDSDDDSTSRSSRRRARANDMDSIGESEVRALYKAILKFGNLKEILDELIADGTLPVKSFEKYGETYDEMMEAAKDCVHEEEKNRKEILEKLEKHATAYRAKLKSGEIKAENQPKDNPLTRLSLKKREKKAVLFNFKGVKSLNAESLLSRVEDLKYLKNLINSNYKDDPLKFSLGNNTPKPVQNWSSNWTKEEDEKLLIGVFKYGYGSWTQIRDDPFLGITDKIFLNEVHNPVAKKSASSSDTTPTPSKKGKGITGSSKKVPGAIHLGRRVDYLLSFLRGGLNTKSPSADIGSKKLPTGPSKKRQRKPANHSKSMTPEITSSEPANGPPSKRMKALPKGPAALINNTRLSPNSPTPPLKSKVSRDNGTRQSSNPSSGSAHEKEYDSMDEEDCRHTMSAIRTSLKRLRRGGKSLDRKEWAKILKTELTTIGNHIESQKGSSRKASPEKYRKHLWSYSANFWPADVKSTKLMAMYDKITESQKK
# Sequence of Sialic acid-binding Ig-like lectin 9 (Homo sapiens) (Q9Y336 whole entry): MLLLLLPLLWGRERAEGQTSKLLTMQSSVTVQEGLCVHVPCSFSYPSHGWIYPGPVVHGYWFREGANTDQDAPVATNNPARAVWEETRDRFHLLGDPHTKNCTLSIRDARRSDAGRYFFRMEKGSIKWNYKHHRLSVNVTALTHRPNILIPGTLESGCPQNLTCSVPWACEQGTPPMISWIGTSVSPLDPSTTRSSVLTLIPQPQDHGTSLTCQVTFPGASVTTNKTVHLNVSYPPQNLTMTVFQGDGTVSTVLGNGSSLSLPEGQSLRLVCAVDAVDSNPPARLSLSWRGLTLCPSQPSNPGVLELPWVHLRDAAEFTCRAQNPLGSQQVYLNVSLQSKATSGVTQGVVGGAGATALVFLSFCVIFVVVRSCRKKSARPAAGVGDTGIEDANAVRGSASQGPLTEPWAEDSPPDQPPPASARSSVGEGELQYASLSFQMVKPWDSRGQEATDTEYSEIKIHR
# Sequence of Protein translocase subunit SecA (Escherichia coli (strain K12)) (P10408 whole entry): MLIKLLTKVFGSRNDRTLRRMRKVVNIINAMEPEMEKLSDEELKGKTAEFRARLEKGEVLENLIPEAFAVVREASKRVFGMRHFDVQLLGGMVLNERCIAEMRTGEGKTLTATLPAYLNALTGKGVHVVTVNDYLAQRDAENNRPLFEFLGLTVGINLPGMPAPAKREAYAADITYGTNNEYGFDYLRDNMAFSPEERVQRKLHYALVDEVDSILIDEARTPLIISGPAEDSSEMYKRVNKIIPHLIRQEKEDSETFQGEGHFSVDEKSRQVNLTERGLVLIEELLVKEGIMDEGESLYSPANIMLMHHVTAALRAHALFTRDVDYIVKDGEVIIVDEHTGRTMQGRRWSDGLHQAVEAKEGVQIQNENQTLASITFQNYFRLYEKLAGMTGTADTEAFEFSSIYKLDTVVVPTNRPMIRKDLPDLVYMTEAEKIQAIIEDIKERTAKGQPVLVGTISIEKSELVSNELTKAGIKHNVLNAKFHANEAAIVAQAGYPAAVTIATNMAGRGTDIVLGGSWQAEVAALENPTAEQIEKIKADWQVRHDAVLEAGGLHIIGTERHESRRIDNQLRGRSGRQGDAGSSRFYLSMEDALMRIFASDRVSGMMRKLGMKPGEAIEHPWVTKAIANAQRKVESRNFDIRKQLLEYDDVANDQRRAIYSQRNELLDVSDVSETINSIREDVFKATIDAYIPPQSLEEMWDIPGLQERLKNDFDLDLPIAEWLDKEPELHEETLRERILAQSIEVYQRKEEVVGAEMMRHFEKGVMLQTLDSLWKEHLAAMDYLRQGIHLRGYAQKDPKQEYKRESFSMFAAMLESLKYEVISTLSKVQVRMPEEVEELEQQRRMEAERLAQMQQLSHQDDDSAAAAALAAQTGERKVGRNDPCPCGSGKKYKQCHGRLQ
SMILES,Percent Effect [1] [%],Percent Effect [2] [%],Percent Effect [3] [%],Percent Effect (Trypanosoma cruzi) [%],Percent Effect [4] [%],Percent Effect [5] [%],Percent Effect (Homo sapiens) [%],Percent Effect [6] [%],Percent Effect [7] [%],Percent Effect [8] [%]
Cn1ncc(C(=O)N2CCCC(n3cccn3)C2)c1C1CC1 (stereo not given),-4.48,10.7,0.531,-3.61,3.1,11.6,8.56,2.63,5.13,-7.06
CC1CN(CC2CCCCC2)CCN1c1ccc2nncn2n1 (stereo not given),3.17,15.4,-7.37,-4.6,-0.82,16.1,58.1,5.26,8.43,95.7
CC(C)CNC(=O)c1ccc2nnc(C3CCN(S(C)(=O)=O)C3)n2c1 (stereo not given),-3.3,-3.9,1.06,-1.27,0,3.44,-2.55,-0.526,2.56,-1.85
CC(=O)N1CCOC2(CCN(C(=O)c3cnoc3C)CC2)C1,-3.9,-1.3,2.36,0.682,-0.405,0.441,-5.16,2.63,5.13,2.4
CN(Cc1cn2ccccc2c1C#N)C1CCCN(c2cccnn2)C1 (stereo not given),-1.94,-15.6,10.5,1.31,-3.07,13.7,6.2,13.7,9.41,-7.9
Cc1cccc(C(=O)N2CCCCC2c2ccc(CN(C)C)cc2)n1 (stereo not given),-1.58,18.9,3.59,5.92,27.6,21.2,5.13,9.04,14.6,-6.07
Cn1cc(N2CC3(COCCN(Cc4ccsc4)C3)OCC2=O)cn1 (stereo not given),-9.04,-1.3,10.7,-1.46,0.405,2.21,6.9,4.74,-5.13,2.44
O=C(NCCOc1ccc2c(c1)OCO2)N1CCC1,-4.13,20.8,6.65,-3.36,5.94,19.1,-11.1,4.9,16.5,-4.94
CS(=O)(=O)N1CCC2(CC1)CC(CC(=O)N1CCCC1)c1ccccc12 (stereo not given),-6.42,6.49,10.4,-2.43,-5.67,2.21,-5.9,1.58,-7.69,2.73
COc1ccc(CN2CCN(C(C)=O)CC3(CC(=O)N(C)C3)C2)cc1 (stereo not given),-0.72,14.3,1.28,-0.375,2.28,6.44,4.32,12.6,20,-6.64
COc1ccccc1NC(=O)CSC1CCc2ccccc2NC1=O (stereo not given),-4.52,13.5,8.46,4.17,17.1,18.3,13,5.85,17.1,-4.97
c1cnnc(N2CCCC2CNCc2nc(-c3ccsc3)no2)c1 (stereo not given),-4.07,-23.1,-7.35,9.11,-6.15,0.256,-10.2,5.26,6.02,-1.74
Cc1cnc(CN(C)C2CCN(Cc3nc4ccccc4n3C)C2)o1 (stereo not given),-2.3,16,-6.81,3.21,-4.43,22.6,-0.979,14.2,17.9,-12.5
CN1CC(c2ccccc2)CC12CCN(C(=O)c1ccc(F)cc1)CC2 (stereo not given),-9.69,0,9.54,-2.04,2.45,6.34,16.1,0.532,2.44,-1.53
COCC(=O)N1CC[C@@H](O)[C@@H]1Cc1ccccc1,-2.38,3.9,-3.29,1.27,-4.45,6.27,-19.5,-5.79,0,-0.374
CC(=O)N1CCC2(CCN(C(=O)c3ccc(Cl)c(C(F)(F)F)c3)CC2)C1,-7.31,6.49,5.74,0.292,-0.405,7.5,-12.1,6.84,7.69,3.63
COc1ccccc1OCC(=O)NS(=O)(=O)c1ccccc1Br,-3.71,13,10.4,5.78,5.12,3.51,4.3,0,16.5,-9.19
Cc1cc(-c2cnn(CCNC(=O)C3CC3)c2C2CC2)on1,-4.16,4,-5.41,-1.77,-1.77,5.91,17.8,-3.17,0,-25.2
CN(C)C[C@H]1OC[C@@H]2CCN(S(=O)(=O)c3cccs3)C[C@@H]21,-10.2,1.3,12.5,-2.43,-2.43,2.56,0.627,-0.526,-2.56,19.4
